# Results reported in PubChem BioAssay (NCI).
# About 83,000 compounds went through this panel and 20% of them were active in at least one assay; those are over-represented in the sample as a whole.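 Method: cells in 96-well plates; compound added at one concentration; 48 h incubation; percent growth measured; values under 10 scored active.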 A number with no mark means an inactive call. Calls of active or inactive are those of the source.
# System: SR leukemia
# Test: NCI-60 one-dose screen, 48 h (100 = growth as untreated, 0 = no growth, -100 = all killed)
# Conditions: 10 µM unless noted
row,Compound,growth
1,COc1cc(C(=O)NN=C2c3ccccc3-c3ccccc32)cc(OC)c1OC,13.9%
2,COc1cc(-c2c3c(c(Br)n2Cc2ccccc2)-c2nc(N)sc2CC3)cc(OC)c1OC,40.2%
3,O=C(Nc1ccc(-c2nc3cc4ccccc4cc3[nH]2)cc1)c1cccc(Br)c1,76.4%
4,Cc1cc(Nc2ccc(OCc3ccccc3)cc2)nc2cc(O)ccc12,-17.5% (active)
5,Nc1nonc1-n1nncc1-c1cccnc1,103%
6,N#C/C(=C1\SC(=O)CN1c1ccccc1)c1nc2ccccc2s1,76.4%
7,Clc1ccc(-c2nnc(COc3ccc(C4=NNC(c5ccco5)C4)cc3)o2)cc1 (centres undefined),80.7%
8,CCOC(=O)CSc1c(-c2ccccc2)c2cc(Cl)ccc2[nH]c1=O,75.8%
9,COC(=O)C1(C)COP(=O)(Nc2ccc(OC)cc2)OC1 (centres undefined),93.2%
10,CC1=C(CC(=O)c2cccc([N+](=O)[O-])c2)C(=O)c2ccccc2C1=O,-46.1% (active)
11,N#Cc1c(N)nc2c(c1N)C(c1ccc(F)cc1)c1ccc(N)cc1O2 (centres undefined),93%
12,O=C(Nc1nc2c(s1)CCc1c-2c(Br)n(Cc2ccccc2)c1Br)c1ccccc1,70.3%
13,CN(C)CCNc1cc(-c2ccccc2)nc2ccccc12,-23.1% (active)
14,O=S(=O)(c1ccc(NC(=S)NC23CC4CC(CC(C4)C2)C3)cc1)N1CCCCC1,-21.9% (active)
15,CCCCc1c(CCC)c(=N)c2ccccc2n1C,6.82% (active)
16,COc1ccccc1N1C(=N)S/C(=C\c2ccc(OCc3ccccc3F)cc2)C1=O,73.4%
17,Cc1ccc(S(=O)(=O)c2c(COC(=O)c3cccc(C)c3)c(-c3ccccc3)nn2C)cc1,1.41% (active)
18,COc1ccc(-c2nc(N3CCN(C(=O)C4CCCCC4)CC3)c3c4c(sc3n2)CCCC4)cc1,-33.2% (active)
19,CC(=Nc1ccccc1)C1=C(O)C(Cc2ccc(F)cc2)NC1=O (centres undefined),6.59% (active)
20,CCOc1ccccc1CN1CCc2nc3cc(C(C)(C)C)[nH]n3c(=O)c2C1,88.5%

row,Compound,growth
1,COc1cc(C(=O)O/N=C(\N)Cc2cccc3ccccc23)cc(OC)c1OC,-30.4% (active)
2,O=C1OC(c2ccccc2)(c2ccccc2)c2ccsc21,84.5%
3,COc1ccc2sc(N(Cc3cccnc3)C(=O)c3ccc(C#N)cc3)nc2c1,66.4%
4,O=C(NC1CCN(Cc2ccccc2)CC1)c1cc(C(=O)NC2CCN(Cc3ccccc3)CC2)cc(C(=O)NC2CCN(Cc3ccccc3)CC2)c1,20.1%
5,Oc1c(CN2CCN(c3ccccc3F)CC2)cc(Br)c2cccnc12,-6.68% (active)
6,O=C(Nc1ccc(Cl)cc1)N1CCN(c2ccc3nncn3n2)CC1,-40.5% (active)
7,Cc1[nH]c2ccccc2c(=O)c1CC=C(Cl)Cl,-8.18% (active)
8,COc1ccc(C)c2sc(N(Cc3cccnc3)C(=O)c3ccc(C#N)cc3)nc12,8.52% (active)
9,O=C(Cc1ccccc1)NC(c1ccc(Cl)cc1)c1c(O)ccc2ccccc12 (centres undefined),4.83% (active)
10,CCOC(=O)C1=CN(C)C=C(C(=O)OCC)C1c1cc(Br)c(OCC)c(OC)c1,-0.61% (active)
11,COc1ccc(/C=C/C(=O)c2ccc3cc(OC)c(OC)cc3c2)cc1OC,3.83% (active)
12,CCC1=C[C@@H]2CN(C1)Cc1c([nH]c3ccccc13)[C@@](C(=O)OC)(c1cc3c(cc1OC)N(C)[C@H]1[C@@](O)(C(=O)OC)[C@H](OC(C)=O)[C@]4(CC)[C@@H]5C[C@@H]5CN5CC[C@]31[C@@H]54)C2,-19.3% (active)
13,COc1ccc(-c2nsc3c2NC(=O)CC3c2ccc3c(c2)OCCO3)cc1 (centres undefined),28.9%
14,CCCCNc1nc(NC(C)(C)C)nc(NC(C)(C)C)n1,33.6%
15,CCOc1ccc2nc(C)cc(Nc3ccc(Br)cc3)c2c1,86.4%
16,Cc1ccc(Nc2nc(N)c3ccccc3n2)cc1Cl,1.13% (active)
17,CCOC(=O)C1=C(C)N=c2s/c(=C\c3cc(Cl)ccc3O)c(=O)n2C1c1ccc(OC)cc1 (centres undefined),86%
18,COC(=O)[C@@H]1CCCN1C(=O)[C@H]1CCCN1C(=O)[C@@H](Cc1c[nH]c2ccccc12)NC(=S)Nc1cc(C(F)(F)F)cc(C(F)(F)F)c1,5.25% (active)
19,COc1ccc(-c2cc(=O)c3c(OC)c4ccoc4c(/C=C/C=O)c3o2)cc1,-8.77% (active)
